# Measurements taken from publication PMC12215968.
# Tests used:
# [1] = target: Eukaryotic translation initiation factor 3 subunit C (UniProt Q99613); assay: cross-linking mass spectrometry
# [2] = target: Peptidyl-prolyl cis-trans isomerase A (UniProt P62937); assay: cross-linking mass spectrometry
# Thymosin beta-4 = Thymosin beta-4 (UniProt P62328); assay: cross-linking mass spectrometry
# [3] = target: 26S proteasome non-ATPase regulatory subunit 2 (UniProt Q13200); assay: cross-link between two proteins; cross-linking mass spectrometry
# [4] = target: Adenylyl cyclase-associated protein 1 (UniProt Q01518); assay: as above
# [5] = target: Elongation factor 1-alpha 2 (UniProt Q05639); assay: as above
# [6] = target: Heat shock protein HSP 90-beta (UniProt P08238); assay: as above
# [7] = target: Putative heat shock protein HSP 90-beta-3 (UniProt Q58FF7); assay: as above
# Histone H1.2 = Histone H1.2 (UniProt P16403); assay: as above
# Histone H2B type F-S = Histone H2B type F-S (UniProt P57053); assay: as above
# Junctophilin-2 = target: T1, Junctophilin-2 (UniProt Q9BR39); assay: as above
# T1 sequence: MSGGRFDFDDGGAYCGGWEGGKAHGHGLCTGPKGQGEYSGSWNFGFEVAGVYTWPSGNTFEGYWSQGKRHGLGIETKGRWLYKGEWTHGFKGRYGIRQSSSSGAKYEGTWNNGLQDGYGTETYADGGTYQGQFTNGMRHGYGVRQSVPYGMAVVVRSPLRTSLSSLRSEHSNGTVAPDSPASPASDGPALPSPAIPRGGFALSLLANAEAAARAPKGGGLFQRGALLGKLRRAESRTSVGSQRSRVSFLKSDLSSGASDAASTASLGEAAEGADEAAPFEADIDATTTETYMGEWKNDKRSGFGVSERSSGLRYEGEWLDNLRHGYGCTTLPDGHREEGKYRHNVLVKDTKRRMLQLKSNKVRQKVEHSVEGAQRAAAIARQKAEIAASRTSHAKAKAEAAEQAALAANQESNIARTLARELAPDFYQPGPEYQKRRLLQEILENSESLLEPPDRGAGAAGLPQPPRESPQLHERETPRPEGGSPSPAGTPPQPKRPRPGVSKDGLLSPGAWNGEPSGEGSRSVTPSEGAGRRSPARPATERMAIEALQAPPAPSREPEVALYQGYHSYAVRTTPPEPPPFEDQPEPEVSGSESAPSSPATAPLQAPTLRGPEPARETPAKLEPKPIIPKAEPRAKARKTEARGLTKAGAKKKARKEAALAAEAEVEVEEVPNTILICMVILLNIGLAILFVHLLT
# [8] = target: Large ribosomal subunit protein eL24 (UniProt P83731); assay: as above
# [9] = target: Ribosomal protein eL42-like (UniProt Q969Q0); assay: as above
# Thymosin beta-10 = Thymosin beta-10 (UniProt P63313); assay: as above
# [10] = target: Ubiquitin-conjugating enzyme E2 L3 (UniProt P68036); assay: as above
# [11] = target: Ubiquitin-like FUBI-ribosomal protein eS30 fusion protein (UniProt P62861); assay: as above
# [12] = target: Ubiquitin-ribosomal protein eS31 fusion protein (UniProt P62979); assay: as above
substance,measurement,setting,value
"Small ribosomal subunit protein uS15, P62277",listed as a hit,[1],yes
"Actin, cytoplasmic 1, P60709",listed as a hit,[2],yes
same,listed as a hit,Thymosin beta-4,yes
"26S proteasome regulatory subunit 8, P62195",listed as a hit,[3],yes
"Actin, alpha cardiac muscle 1, P68032",listed as a hit,[4],yes
"Large ribosomal subunit protein uL13, P40429",listed as a hit,[5],yes
O60361,listed as a hit,[6],yes
same,listed as a hit,[7],yes
"Non-histone chromosomal protein HMG-17, P05204",listed as a hit,Histone H1.2,yes
"Histone H2A type 1, P0C0S8",listed as a hit,Histone H2B type F-S,yes
"Histone H2B type 1-C/E/F/G/I, P62807",listed as a hit,Junctophilin-2,yes
"Large ribosomal subunit protein eL8, P62424",listed as a hit,[8],yes
"Large ribosomal subunit protein uL1, P62906",listed as a hit,[9],yes
"Actin, cytoplasmic 2, P63261",listed as a hit,Thymosin beta-10,yes
"Ubiquitin-ribosomal protein eS31 fusion protein, P62979",listed as a hit,[10],yes
"Elongation factor 2, P13639",listed as a hit,[11],yes
"Histone H2A type 1-D, P20671",listed as a hit,[12],yes
"Histone H2A type 1-B/E, P04908",listed as a hit,[12],yes
